# Source: PubChem (NMMLSC)
# Sampled rows, rich in hits. Any-hit rate of the full collection: about 1.2%.
# CIT2-GFP yeast – modulators of TOR pathway CIT2-GFP in S. cerevisiae | 320,000 tested, 0.065% active | AID 2029 | S. cerevisiae CIT2-GFP strain, flow cytometry, 3 h; 100 means same as DMSO wells | GFP response vs DMSO, % at 10 µM;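 active = GFP response relative to DMSO above a set limit, near the screen mean plus 3 SD, cut at about 150% in these data; inconclusive = Fewer than 70 cells measured for a yeast strain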;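 also: ratio of well median GFP fluorescence to mean of DMSO wells on the plate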
# DSG3 Ab inh – human desmoglein-3 autoantibody binding inhibition; 310,000 tested, 0.48% active; P32926; DSG3-coupled beads, scFv-anti-DSG3-GFP binding, flow cytometry; hits give low values; binding (percent of control), % at 10 µM;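 active = binding more than 3 SD below its plate's average and above zero; inconclusive = below that plate limit but binding exactly zero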;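 also: hits lower antibody fragment binding to DSG3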
# MEP2 TOR yeast – yeast TOR pathway MEP2-GFP modulation; 330,000 tested, 0.51% active; S. cerevisiae MEP2-GFP strain, flow cytometry GFP, 3 h; 100% = DMSO control level; GFP response vs DMSO, % at 10 µM;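 active = GFP response versus DMSO above a set limit, roughly screen mean plus 3 SD, cut at about 180% in these data; inconclusive = fewer than 70 cells counted for a yeast strain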;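 also: median GFP fluorescence of the barcode-gated MEP2-GFP cells per well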
# RPL19A-GFP yeast – yeast TOR pathway RPL19A-GFP modulation; S. cerevisiae RPL19A-GFP strain, flow cytometry, 3 h; hits give low values; percent response vs DMSO, % at 10 µM; 330,000 tested, 0.3% active;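 active = percent response vs DMSO below 50%; inconclusive = fewer than 70 events counted for the yeast strain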;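 also: median channel GFP fluorescence of the barcoded RPL19A-GFP strain; ratio of sample median GFP to plate DMSO average so 100% = DMSO; lower means less RPL19A-GFP as with rapamycin TOR inhibition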
# AGP1-GFP MLPCN – modulators of TOR pathway AGP1-GFP in S. cerevisiae; GFP response vs DMSO, % at 10 µM; S. cerevisiae AGP1-GFP multiplex flow cytometry, 3 h; GFP as percent of DMSO wells; 320,000 tested, 0.02% active;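 active = GFP response relative to DMSO above a set limit, near screen average plus 3 SD, cut at about 150% in these data; inconclusive = fewer than 70 cells counted for the yeast strain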;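 also: median GFP channel fluorescence of the gated AGP1 strain per well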
# LAP4 TOR yeast – modulators of TOR pathway LAP4-GFP in S. cerevisiae; S. cerevisiae LAP4-GFP multiplex, flow cytometry GFP, 3 h; median GFP as percent of DMSO wells; 320,000 tested, 0.34% active; AID 2023; GFP response vs DMSO, % at 10 µM;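 active = GFP response vs DMSO above a set limit, about the screen mean plus 3 SD, cut at about 150% in these data; inconclusive = under 70 cell events counted for the yeast strain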
# Active calls of the source: *; u = inconclusive; x = no result shown; [ ] = another dose, or the depositor's remark.
SMILES,CIT2-GFP yeast,DSG3 Ab inh,MEP2 TOR yeast,RPL19A-GFP yeast,AGP1-GFP MLPCN,LAP4 TOR yeast
Cn1c(SCC(=O)Nc2nc3ccccc3s2)nnc1-c1ccccc1,102,95,102,106,100,100
CC(=O)N=c1sc(S(N)(=O)=O)nn1C,84,-12*,102,99,92,125
CC(NC(=O)c1cccc(N2CCCC2=O)c1)c1ccc2c(c1)OCCO2 (configuration not stated),u,104,354*[may fluoresce violet],30*[may fluoresce violet],u,74
CC(C)(C)S(=O)N1Cc2cc(CO)cc(CCO)c2[C@@H]1CCO (some centres not stated),x,106,x,x,x,x
O=C(CSc1nc2ccccc2o1)Nc1nc2ccc(Br)cc2s1,u,103,214*[may fluoresce violet],61,22,90
CC(C)(C)C1CCC(C(=O)Nc2ccccc2)CC1 (configuration not stated),90,66*,102,95,95,111
CCOc1ccccc1CN1CCNC(=O)C1CC(=O)NCc1cc(C)n(C)n1 (configuration not stated),100,99,92,96,98,92
O=C(CCC(=O)N/N=C/c1cc(Cl)cc(Cl)c1O)NCc1ccccc1,u,106,364*[may fluoresce violet],75,22,100
COc1cc(C2CC(c3cccnc3)=NN2c2ccc(F)cc2)cc(OC)c1OC (configuration not stated),159*,105,151,112,101,120
COc1ccccc1NC(=O)CC1S/C(=N/N=C2\CCCc3ccccc32)NC1=O (configuration not stated),86,100,93,92,90,99
COc1ccc(NS(=O)(=O)c2ccc3nc(COc4ccc5ccccc5c4)[nH]c3c2)cc1,x,94,x,x,x,x
CC(C)N=C(Nc1ccccc1)c1cccnc1,u,x,177*[may fluoresce violet],34*[may fluoresce violet],22,90
Cc1ccc(Cn2cnc3c(nnn3Cc3ccc(Cl)cc3)c2=O)cc1,107,73*,96,94,99,95
Cc1ccc2nc(NC(=S)NC(=O)c3ccco3)sc2c1,u,103,125,40*[may fluoresce violet],u,64
Cc1ccc(C(=O)N/C(=C/c2ccco2)C(=O)N2CCOCC2)cc1,120,98,164,94,130,174*
Cc1cnc(NC(=O)CSc2nnc(COc3ccccc3)o2)s1,96,x,97,93,105,102
Cc1c(OC(C)C(=O)NCCCN2CCOCC2)ccc2c1oc(=O)c1ccccc12 (configuration not stated),u,100,162,26*[may fluoresce violet],u,91
Cc1cc(C)n2c(SCC(=O)N(CCC#N)c3ccc4c(c3)OCCO4)nnc2n1,x,96,x,x,x,x
CN(Cc1cc2ccccc2[nH]c1=O)S(=O)(=O)c1ccccc1,95,112,100,101,x,105
Cc1cccc(S(=O)(=O)c2c(N)n(/N=C/c3ccccc3)c3nc4ccccc4nc23)c1,108,89*,98,98,100,99
O=C(c1ccc(Cl)cc1)[C@@H]1[C@@H]2C(=O)N(c3ccccc3)C(=O)[C@@H]2C2c3ccccc3C=NN21 (some centres not stated),98,78*,99,107,101,95
Cc1nc2ncnn2c(C)c1CCC(=O)NCCCN1CCN(c2cccc(Cl)c2)CC1,u,97,180*[may fluoresce violet],24*[may fluoresce violet],u,104
CCCN1CCN(C(=O)Cn2ncc3c([nH]c4ccc(C)cc43)c2=O)CC1,u,102,186*[may fluoresce violet],65,19,99
O=C(CN1CCCCC1)Nc1ccc(S(=O)(=O)N2CCCCCC2)cc1,94,102,102,94,92,96
COc1cccc(NC(=O)CSc2nnc(CNC(=O)c3ccccc3F)o2)c1,96,105,99,95,97,87
SMILES,CIT2-GFP yeast,DSG3 Ab inh,MEP2 TOR yeast,RPL19A-GFP yeast,AGP1-GFP MLPCN,LAP4 TOR yeast
COc1cc2ccc(CC(N)=O)cc2cc1OC,x,102,x,x,x,x
COc1ccccc1NC(=O)NCc1nc(-c2ccc(C(F)(F)F)cc2)no1,100,74*,98,100,101,100
CCn1c2ccccc2c2cc(NC(=O)C(=O)N3CCOCC3)ccc21,97,101,101,97,98,97
Cc1ccc2cc(CCl)c(Cl)nc2c1,u,101,791*[may fluoresce violet],36*[may fluoresce violet],u,109
O=C(Nc1cccc(NC(=O)c2cccnc2)c1)c1cccnc1,111,103,106,111,111,105
O=c1[nH]c(=O)c2nc3c4ccccc4c4ccccc4c3nc2[nH]1,92,29*,96,94,91,92
O=C(CSc1nnc(NC(=O)c2ccc(F)cc2)s1)NC1CCCC1,106,106,103,103,107,97
COc1ccccc1N1CCN(C(=O)c2ccc(-c3ccc(Cl)cc3)o2)CC1,81,93,96,92,94,111
CCOc1ccc(Cn2nnc(-c3ccc(S(C)(=O)=O)cc3)n2)cc1OCC,77,102,94,86,90,82
COc1cc(NC(=O)c2ccccc2)ccc1NC(=O)c1cc2ccccc2o1,145,119,207*,107,95,133
CC(=O)Oc1ccc2c(c1)C(=O)c1ccccc1CO2,92,92,91,100,94,103
Cc1ccc(OCc2cc(C(=O)N(CCO)Cc3cccs3)no2)cc1C,93,x,97,93,90,91
O=C(O)CN1C(=O)/C(=C\c2cccc(OCc3ccc(Cl)cc3Cl)c2)SC1=S,101,127,107,104,94,104
COc1ccc(-n2sc3ccccc3c2=O)cc1,x,74*,x,x,x,x
CC(C)CC(=O)Nc1ccc(C(=O)CN2CCN(c3ccc(O)cc3)CC2)cc1,u,94,237*[may fluoresce violet],26*[may fluoresce violet],u,58
O=C(O)c1cccc(N2C(=O)C=CC2=O)c1,x,101,x,x,x,x
C#CC[N+]1(CC#Cc2ccccc2)CCOCC1,u,107,194*[may fluoresce violet],38*[may fluoresce violet],u,99
C#CCOCC1CN(c2ccccc2)C(=O)O1 (configuration not stated),x,99,x,x,x,x
Clc1ccc(CSc2nnc(-c3ccncc3)o2)cc1,u,98,179*[may fluoresce violet],67,17,108
Cc1cccc(Cn2cnc3c(nnn3Cc3ccc(Cl)cc3)c2=O)c1,110,91,105,103,109,107
Cc1cccc(C(=O)Nc2nsc(N)n2)c1,89,94,89,97,82,100
